Data published in PubChem BioAssay.
Activity calls are given as the source filed them. Unless noted, the rule behind the calls is not given here.

How the values were obtained:
[1] = blood-stage malaria parasite viability loss – strain 3D7, DAPI fluorescence, 100 nL, primary screen (AID 1184);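 note: parasites grown inside human red blood cells in medium with human serum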; conditions: P. falciparum 3D7 growth, 3 d, higher = more signal
[2] = molecular target: Homeobox protein Hox-A13 (Mus musculus) (UniProt Q62424); assay: disruptors of Hoxa13 oligonucleotide interaction – biochemical, fluorescence polarization, labeled oligonucleotide, primary screen (AID 1185); conditions: Hoxa13:DNA binding, 15 min, higher = more signal, called active from +8 up or from −8 down
[3] = blockers of DNA damage checkpoint Chk1 activation – imaging, HeLa, hydroxyurea, phospho-Chk1 antibody, percent positive cells, primary screen (AID 1186); conditions: hydroxyurea-induced phospho-Chk1 immunofluorescence imaging, higher = more signal
[4] = blockers of DNA damage checkpoint Chk1 activation – imaging, HeLa, hydroxyurea, phospho-Chk1 nuclear intensity, primary screen (AID 1187); conditions: hydroxyurea-induced phospho-Chk1 immunofluorescence imaging, higher = more signal; note: test concentration not given here

Sequence of Homeobox protein Hox-A13 (Mus musculus) (Q62424 whole entry, looked up): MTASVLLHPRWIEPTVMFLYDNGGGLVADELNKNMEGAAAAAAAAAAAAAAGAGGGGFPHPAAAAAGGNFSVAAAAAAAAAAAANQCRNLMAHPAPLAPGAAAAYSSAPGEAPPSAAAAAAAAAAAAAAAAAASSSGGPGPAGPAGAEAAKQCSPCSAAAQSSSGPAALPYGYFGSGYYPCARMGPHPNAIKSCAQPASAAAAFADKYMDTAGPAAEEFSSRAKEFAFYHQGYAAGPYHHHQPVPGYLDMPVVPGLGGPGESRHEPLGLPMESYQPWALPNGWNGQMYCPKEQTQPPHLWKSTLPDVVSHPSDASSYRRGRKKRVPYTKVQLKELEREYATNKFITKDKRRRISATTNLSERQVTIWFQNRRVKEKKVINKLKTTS

SMILES	z-score [1]	z-score [2]	z-score [3]	z-score [4]
C=C(C(=O)CC[C@H](OC(C)=O)c1ccc(CO)o1)C(C)C	-2.1	-2.79 (inactive)	-0.17 (inactive)	-0.428 (inactive)
COc1ccc([Si](C)(C)[C@H]2[C@H](CC(=O)N(CCO)Cc3ccccc3)O[C@@]3(C(=O)N(Cc4ccc(N5CCC5=O)cc4)c4ccccc43)[C@@H]2C)cc1	-1.24	-0.622 (inactive)	-0.632 (inactive)	-0.0543 (inactive)
CCCCCN1CC=CC23O[C@@H]4/C=C\CCC(C)OC(=O)C4[C@H]2C(=O)N(CCO)[C@@H]3C1=O (stereo partly specified)	-1.41	-3.89 (inactive)	-0.174 (inactive)	0.125 (inactive)
O=C(NC1CC1)[C@@H]1c2ccccc2C(=O)N(Cc2ccccc2C(F)(F)F)[C@H]1c1ccc(CO)cc1	-0.358	-1.7 (inactive)	-0.14 (inactive)	0.177 (inactive)
C=C(COC)/C(=C/C[C@H](OC(C)=O)c1cccc(OCCO)c1)c1cc(C(=O)OC)ccc1OC	-2.67	-2.39 (inactive)	-0.283 (inactive)	-0.727 (inactive)
CN(C)CCCC[C@@H]1NC(=O)[C@@H]2C[C@H](C(=O)NCCCCCNC(=O)CS)[C@H](c3cccc(OCCO)c3)N2C1=O	-1.46	-1.12 (inactive)	0.27 (inactive)	0.302 (inactive)
C=CCN1C(=O)[C@]2(O[C@H](CCn3cc([C@H](O)c4ccccc4)nn3)[C@@H]([Si](C)(C)c3ccc(OC)cc3)[C@@H]2C)c2cc(N3CCOC3=O)ccc21	-2.91	-4.64 (inactive)	-1.73 (inactive)	-1.22 (inactive)
COC(=O)C(CC#Cc1ccc2c(c1)[C@]1(C(=O)N2)[C@H](c2ccccc2OCCO)N2[C@H](c3ccccc3)[C@H](c3ccccc3)OC(=O)[C@H]2[C@@H]1C(=O)N1CCCCCCC1)C(=O)OC	-2.2	3.62 (inactive)	0.114 (inactive)	0.72 (inactive)
C=C[C@H](OC)[C@@H](OC(=O)Nc1ccc(OC)cc1)c1ccc(OC)c(O)c1	-0.294	-2.75 (inactive)	0.0254 (inactive)	0.471 (inactive)
CC(C)N1CC=CC23O[C@@H]4/C=C\CCCOC(=O)C4[C@H]2C(=O)N(CCCO)[C@@H]3C1=O (stereo partly specified)	-0.723	-4.49 (inactive)	-0.235 (inactive)	0.101 (inactive)
CC(=O)NCCCC[C@@H]1NC(=O)[C@@H]2C[C@H](C(=O)O)[C@H](c3cccc(OCCO)c3)N2C1=O	-0.313	0.294 (inactive)	-0.0079 (inactive)	0.165 (inactive)
CC(C)(C)OC(=O)CC[C@@]1(C(=O)N2CCOCC2)N=C(c2ccc(OCCCO)cc2)O[C@@H]1c1ccccc1	-1.19	-4.03 (inactive)	-0.31 (inactive)	-0.323 (inactive)
C=CCNC(=O)[C@@H]1[C@H]2C(=O)O[C@H](c3ccccc3)[C@H](c3ccccc3)N2[C@H](c2ccc(O)cc2)[C@@]12C(=O)Nc1ccc(C#Cc3ccc(OC)cc3)cc12	-0.107	0.296 (inactive)	-0.357 (inactive)	-0.426 (inactive)
CCOC(=O)C[C@H]1[C@H](OC(=O)c2ccc(-c3ccccc3)cc2)[C@@H](NC(=O)C2CCCCC2)c2cc(OCCCO)ccc2N1C(=O)c1ccc2ccccc2n1	-0.915	-0.844 (inactive)	-0.807 (inactive)	-0.479 (inactive)
COc1ccc([Si](C)(C)[C@H]2[C@H](CC(=O)N(CCO)Cc3ccccc3)O[C@@]3(C(=O)N(Cc4ccc(N5CCOC5=O)cc4)c4ccccc43)[C@@H]2C)cc1	-1.04	-1.48 (inactive)	-0.0614 (inactive)	0.0752 (inactive)
C=CCNC(=O)[C@@H]1[C@H]2C(=O)O[C@H](c3ccccc3)[C@H](c3ccccc3)N2[C@H](c2ccc(O)cc2)[C@@]12C(=O)Nc1ccccc12	-1.73	-3.58 (inactive)	0.21 (inactive)	0.399 (inactive)
CO[C@H]1O[C@H](CO)[C@@H](OC(=O)Nc2ccccc2)[C@H](OC(=O)Nc2ccccc2-c2ccccc2)[C@@H]1OC(=O)Nc1ccccc1-c1ccccc1	-2.3	-1.96 (inactive)	-0.515 (inactive)	-0.367 (inactive)
COc1ccc(C#Cc2ccc3c(c2)[C@]2(C(=O)N3)[C@H](c3ccc(O)cc3)N3[C@H](c4ccccc4)[C@H](c4ccccc4)OC(=O)[C@H]3[C@@H]2C(N)=O)cc1	-1.17	-0.123 (inactive)	0.186 (inactive)	0.381 (inactive)
C=CCN1C(=O)[C@@]2(O[C@@H](CCn3cc(CCO)nn3)[C@H]([Si](C)(C)c3ccc(OC)cc3)[C@H]2C)c2cc(N3C(=O)c4cccc5cccc3c45)ccc21	-2.85	-5.26 (inactive)	-1.11 (inactive)	-0.144 (inactive)
CC(C)C(=C=CC[C@H](O)c1ccc(OCCO)cc1)C[C@H](O)COCc1ccccc1	-2.65	-4.06 (inactive)	-0.0011 (inactive)	0.313 (inactive)

SMILES	z-score [1]	z-score [2]	z-score [3]	z-score [4]
COc1ccc([Si](C)(C)[C@@H]2[C@@H](CC(=O)N3CCC[C@H]3CO)O[C@]3(C(=O)N(Cc4ccc(N5CCC5=O)cc4)c4ccccc43)[C@H]2C)cc1	-0.0482	-2.83 (inactive)	-0.245 (inactive)	0.476 (inactive)
COC(=O)C1=CC(CCCO)=CC(C2CC2)N(Cc2cc3c(cc2Br)OCO3)C=C1C(=O)OC (stereo unspecified)	-0.963	-4.63 (inactive)	-0.203 (inactive)	-0.201 (inactive)
C=CCC(OC(C)=O)[C@@H]1[C@@H](N(Cc2cc3ccccc3o2)C(=O)c2ccc(-c3ccccc3)cc2)c2cc(OCCCO)ccc2N1C(=O)c1ccc(-c2ccccc2)cc1 (stereo partly specified)	-1.63	-0.639 (inactive)	-0.604 (inactive)	-0.195 (inactive)
O=C(O)[C@H]1C[C@H]2C(=O)NCC(=O)N2[C@H]1c1cccc(OCCO)c1	-0.52	-3.76 (inactive)	0.328 (inactive)	0.212 (inactive)
C=C(/C(=C/C[C@H](OC(=O)c1ccncc1)c1cccc(OCCO)c1)c1cc(C(=O)OC)ccc1OC)C(C)C	-2.77	-2.91 (inactive)	-1.09 (inactive)	-1.36 (inactive)
C=CC[C@@]1(C(=O)NCc2ccccc2)N=C(c2ccc(OCCCO)cc2)O[C@@H]1c1ccccc1	-2.24	-6.13 (inactive)	-0.762 (inactive)	-0.974 (inactive)
O=C1O[C@H](c2ccccc2)[C@H](c2ccccc2)N2[C@H]1[C@@H](C(=O)Nc1nc3ccccc3s1)[C@]1(C(=O)Nc3ccc(C#CCCO)cc31)[C@H]2c1ccccc1OCCO	-2.23	2.73 (inactive)	0.288 (inactive)	0.492 (inactive)
C=C(C(=O)CC[C@@H](OC(C)=O)c1ccccc1OCCO)C(C)C	-1.59	-1.92 (inactive)	-0.345 (inactive)	-0.171 (inactive)
COCCCNC(=O)[C@@]1(Cc2ccccc2CN=[N+]=[N-])COC(c2ccc(OCCCO)cc2)=N1	-2.1	-4.83 (inactive)	-0.742 (inactive)	-0.73 (inactive)
NC(=O)N1C(=O)C2C(C1=O)C1C=C(c3ccc(CO)cc3)C2C(C2CC2)N1Cc1cc2c(cc1Br)OCO2 (stereo unspecified)	-2.14	-3.21 (inactive)	-0.136 (inactive)	-0.279 (inactive)
CC(C)C[C@@H]1NC(=O)[C@@]23C(=O)N[C@@H](Cc4ccccc4)C2[C@H](C)[C@@]2(C)O[C@H]2C3/C=C/C/C=C\CNC(=O)[C@H](Cc2ccccc2)NC1=O (stereo partly specified)	-1.46	-5.15 (inactive)	0.03 (inactive)	0.356 (inactive)
CC(C)CNC(=O)[C@@H]1c2ccccc2C(=O)N(Cc2ccc(OC(F)(F)F)cc2)[C@H]1c1ccc(CO)cc1	-0.192	-2.67 (inactive)	-0.919 (inactive)	-1.36 (inactive)
NCCCCCNC(=O)[C@H]1C[C@H]2C(=O)NCC(=O)N2[C@H]1c1ccc(O)cc1	-0.223	-0.587 (inactive)	0.637 (inactive)	0.791 (inactive)
CC(C)(C)OC(=O)CC[C@]1(C(=O)NCc2ccccc2)N=C(c2ccc(OCCCO)cc2)O[C@H]1c1ccccc1N=[N+]=[N-]	-2.16	-0.908 (inactive)	-0.328 (inactive)	0.252 (inactive)
C=C(COC)C(=O)CC[C@H](OC(=O)c1ccccc1-c1ccccc1C(=O)O)c1ccccc1OCCO	-1.11	-3.93 (inactive)	0.269 (inactive)	-0.228 (inactive)
[N-]=[N+]=Nc1ccccc1[C@H]1OC(c2ccc(OCCCO)cc2)=N[C@@]1(Cc1ccccc1)C(N)=O	-1.96	-3.95 (inactive)	-0.313 (inactive)	-0.179 (inactive)
O=C(NCc1ccccc1)[C@@H]1c2ccccc2C(=O)N(Cc2ccccc2Cl)[C@H]1c1ccc(CO)cc1	0.187	-0.497 (inactive)	-0.0434 (inactive)	0.206 (inactive)
CO[C@H]1O[C@H](CO)[C@@H](OC(=O)Nc2ccccc2)[C@H](OC(=O)Nc2ccc3c(c2)OCO3)[C@H]1OC(=O)Nc1ccc2c(c1)OCO2	-2.2	-7.83 (inactive)	-0.935 (inactive)	-0.967 (inactive)
COc1ccc([Si](C)(C)[C@@H]2[C@@H](CCn3cc([C@H](O)c4ccccc4)nn3)O[C@]3(C(=O)N(C)c4c(Br)cc(C)cc43)[C@H]2C)cc1	-1.22	-3.19 (inactive)	-0.973 (inactive)	-0.208 (inactive)
